In PubChem BioAssay (Tox21):
Values joined by “and” are separate entries in the source; they are usually repeats but may differ in a detail not shown here. Equal entries are not always repeated. Records with an inconclusive call do not appear. Active and inactive are the calls of the source. The call rests on the fitted dose curve; in most records, active means well fitted curve in the direction sought with a large enough effect in the repeat runs; inconclusive means weak or mixed curves; inactive means no such curve, though single readings can be large; an effect the other way counts as inactive or inconclusive.

Experiments:
[1] = A CellTox Green Cytotoxicity Assay to monitor cytotoxicity in HepG2 cells - 0 hour (AID 1224882); settings: CellTox Green fluorescence; series mostly up to 76.8 µM; further: nearly all actives have a fitted effect of over 35% in size; further: potency means the concentration at half of the fitted maximal effect
In short: (§1)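 Measurements at 0, 8, 16, 24, 32 and 40 h of treatment captured CellTox Green fluorescence in HepG2 cells that had been co-plated with reagent and preincubated 5 h at 37 C/5% CO2.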

[2] = A CellTox Green Cytotoxicity Assay to monitor cytotoxicity in HepG2 cells - 32 hour (AID 1224883); settings: CellTox Green fluorescence; series mostly up to 76.8 µM; further: nearly all actives have a fitted effect of over 50% in size; further: potency means the concentration at half of the fitted maximal effect
In short: as §1

[3] = A CellTox Green Cytotoxicity Assay to monitor cytotoxicity in HEK293 cells - 8 hour (AID 1224884); settings: CellTox Green fluorescence; series mostly up to 76.8 µM; further: nearly all actives have a fitted effect of over 35% in size; further: potency means the concentration at half of the fitted maximal effect
In short: (§2)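 Tox21 screen in HEK293: membrane-impermeant cyanine dye fluoresces on binding dead-cell DNA; compound pinned 5 h post-seeding, plates held at 37 C, signal read repeatedly through 40 h.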

[4] = qHTS RealTime-Glo MT Cell Viability Assay in HepG2 cells - 16 hour (AID 1224885); settings: RealTime-Glo luminescence; series mostly up to 76.8 µM; further: nearly all actives have a fitted effect of over 50% in size; further: potency means the concentration at half of the fitted maximal effect
In short: (§3)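 HepG2 suspension premixed with RealTime-Glo reagents is plated at 600 cells per well and left 5 h at 37 C/5% CO2. Compounds in DMSO then go in, and bioluminescence reflecting viable cell number is recorded over 40 h.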

[5] = qHTS RealTime-Glo MT Cell Viability Assay in HEK293 cells - 24 hour (AID 1224886); settings: RealTime-Glo luminescence; series mostly up to 76.8 µM; further: nearly all actives have a fitted effect of over 50% in size; further: potency means the concentration at half of the fitted maximal effect
In short: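 Reads taken at 0, 8, 16, 24, 32 and 40 h from the same wells. HEK293 cells (600/well) carried RealTime-Glo reagents from seeding, with compound added after a 5 h settle at 37 C.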

[6] = qHTS RealTime-Glo MT Cell Viability Assay in HEK293 cells - 8 hour (AID 1224887); settings: RealTime-Glo luminescence; series mostly up to 76.8 µM; further: nearly all actives have a fitted effect of over 50% in size; further: potency means the concentration at half of the fitted maximal effect
In short: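 HEK293 + NanoLuc + prosubstrate, 600 cells/well; 5 h, 37 C/5% CO2; compound 23 nL in DMSO by pintool; 37 C; luminescence read at 0, 8, 16, 24, 32 and 40 h time points.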

[7] = A CellTox Green Cytotoxicity Assay to monitor cytotoxicity in HEK293 cells - 16 hour (AID 1224888); settings: CellTox Green fluorescence; series mostly up to 76.8 µM; further: nearly all actives have a fitted effect of over 35% in size; further: potency means the concentration at half of the fitted maximal effect
In short: as §2

[8] = qHTS RealTime-Glo MT Cell Viability Assay in HepG2 cells - 0 hour (AID 1224889); settings: RealTime-Glo luminescence; series mostly up to 76.8 µM; further: nearly all actives have a fitted effect of over 50% in size
In short: as §3

[9] = A CellTox Green Cytotoxicity Assay to monitor cytotoxicity in HepG2 cells - 8 hour (AID 1224890); settings: CellTox Green fluorescence; series mostly up to 76.8 µM; further: nearly all actives have a fitted effect of over 45% in size; further: potency means the concentration at half of the fitted maximal effect
In short: as §1

Measured: Potency

CCOC(=O)O[C@H](C)OC(=O)c1ccc2c(c1)cc(C(=O)NC1CCN(C(C)C)CC1)n2Cc1cc(-c2ccc(Cl)s2)on1
active: [2] 11.5 µM | [3] 51.3 µM | [4] 12.9 µM | [5] 11.5 µM | [6] 11.5 µM | [7] 45.8 µM | [9] 18.2 µM
inactive: [1] | [8]

CC1=C(/C=C/C(C)=C/C=C/C(C)=C/C=O)C(C)(C)CCC1
inactive: [1] | [8]
active: [2] 48.7 µM | [3] 48.7 µM | [4] 48.7 µM | [5] 17.3 µM | [7] 43.4 µM

Cc1cc(O)c2ccccc2c1O
inactive: [1]
active: [2] 13.4 µM | [3] 9.52 µM | [4] 13.4 µM | [5] 7.56 µM | [6] 5.35 µM | [7] 9.52 µM | [9] 21.3 µM

CCCCCCOC(=O)c1ccc(O)cc1
active: [2] 43.7 µM and 7.76 µM | [5] 43.7 µM and 24.5 µM | [6] 43.7 µM and 24.5 µM
not listed: [8]
inactive: all other assays above

O=C1CCCc2c1cc1ccc3cccc4ccc2c1c34
active: [5] 8.82 µM
not listed: [6] | [7]
inactive: all other assays above

Cc1ccc2oc(CN(Cc3ccccc3)C(=O)Nc3c(F)cc(F)cc3F)c(-c3ccc(Cl)cc3)c2c1
not listed: [4]
inactive: all other assays above

CC(C)=CCOc1ccc(/C=C/C(=O)c2ccc(OCC=C(C)C)cc2OCC(=O)O)cc1
inactive: all assays above

C=C(C)C(=O)OCC[N+](C)(C)C
not listed: [7] | [8]
inactive: all other assays above

CCCCCCCC[P+](CCCCCCCC)(CCCCCCCC)CCCCCCCC
inactive: [1]
active: [2] 10.9 µM | [3] 10.9 µM | [4] 17.3 µM | [5] 1.73 µM | [6] 6.13 µM | [7] 10.9 µM | [9] 17.3 µM

CN(C/C=C/C#CC(C)(C)C)Cc1cccc2ccccc12
inactive: [1] | [2] | [3] | [4] | [9]

Oc1cccc(-c2c3nc(c(-c4cccc(O)c4)c4ccc([nH]4)c(-c4cccc(O)c4)c4nc(c(-c5cccc(O)c5)c5ccc2[nH]5)CC4)C=C3)c1
active: [5] 23.9 µM | [6] 23.9 µM
not listed: [4]
inactive: all other assays above

Nc1ccc2c3c(cccc13)-c1ccccc1-2
inactive: [4]
active: [1] 24.8 µM | [2] 44.1 µM | [3] 44.1 µM | [5] 24.8 µM | [6] 19.7 µM | [9] 39.3 µM

CCCCCCCCNC(C)C(O)c1ccc(SC(C)C)cc1 (configuration not stated)
inactive: [1]
active: [2] 16.9 µM | [3] 21.3 µM | [4] 15.1 µM | [5] 9.52 µM | [6] 10.7 µM | [7] 19 µM | [9] 21.3 µM

O=C(OCC(COC(=O)c1ccccc1)(COC(=O)c1ccccc1)COC(=O)c1ccccc1)c1ccccc1
active: [5] 48.9 µM | [6] 24.5 µM
not listed: [7]
inactive: all other assays above

O=S1(=O)CC(Cl)(Cl)C(Cl)(Cl)C1
inactive: [1] | [8]
active: [2] 7.76 µM | [4] 6.92 µM | [6] 12.3 µM | [9] 13.8 µM

CN1CCN(CCC(=O)N2c3ccccc3Sc3ccc(C(F)(F)F)cc32)CC1
active: [2] 19 µM
inactive: [3]

OCc1c[nH]c2ccccc12
inactive: [1] | [4] | [8] | [9]

CSc1ccc2c(c1)C(N1CCN(C)CC1)Cc1ccccc1S2 (configuration not stated)
inactive: [1] | [3] | [6] | [7]
active: [2] 23.9 µM

O=C1CCCCCN1SSN1CCCCCC1=O
not listed: [2] | [4]
inactive: all other assays above

Oc1ccc(C2(c3ccc(O)cc3)CC3CC2C2CCCC32)cc1 (configuration not stated)
inactive: [1] | [4] | [8] | [9]
active: [5] 41.9 µM

COc1cc(-c2nc(NC(=O)c3cc4cc(C)cc(C)c4n3CC(=O)O)sc2CCC2CCCCC2)c(OC)cc1Cl
active: [1] 44.9 µM | [4] 35.7 µM | [5] 40 µM | [9] 40 µM
inactive: [6] | [7]

COc1ccc(C(=O)/C(Br)=C\C(=O)O)cc1
active: [2] 13.8 µM | [5] 38.9 µM
not listed: [4] | [6]
inactive: all other assays above

C[C@H]1[C@H]2CC[C@H]3[C@@H]4CC=C5C[C@@H](N(C)C)CC[C@]5(C)[C@H]4CC[C@]23CN1C
not listed: [1] | [9]
inactive: all other assays above

Cc1cc(O)c(Cl)c(C)c1Cl
inactive: [1] | [4] | [5] | [6] | [8]
active: [2] 54.9 µM

Cc1cccc2c1cc1ccc3cccc4ccc2c1c34
inactive: [1] | [2] | [4] | [9]

CCOc1ccc2nc3cc(N)ccc3c(N)c2c1
active: [2] 16.9 µM
not listed: [4] | [5]
inactive: all other assays above

Nc1ccc(N)c2ccccc12
active: [2] 54.9 µM | [6] 24.5 µM
not listed: [4] | [5]
inactive: all other assays above

CCCCCCCCCCCCCCCC(=O)OC[C@H](O)[C@H]1OC(=O)C(O)=C1O
not listed: [3] | [7]
inactive: all other assays above

CN1CCC(Nc2ncc3ncnc(Nc4ccc(F)c(Cl)c4)c3n2)CC1
active: [2] 26.8 µM | [5] 9.52 µM
not listed: [4] | [6]
inactive: all other assays above

O=C1Cc2cc(CCN3CCN(c4nsc5ccccc45)CC3)c(Cl)cc2N1
active: [5] 23.9 µM
inactive: [1] | [8] | [9]

c1cc(C(c2ccc(OCC3CO3)cc2)c2ccc(OCC3CO3)cc2)ccc1OCC1CO1 (configuration not stated)
not listed: [4] | [5]
inactive: all other assays above

O=Cc1cc(O)ccc1Br
not listed: [2] | [5]
inactive: all other assays above

CCc1cc(Cc2cc(CC)c(N)c(CC)c2)cc(CC)c1N
active: [5] 27.5 µM | [6] 27.5 µM
not listed: [2] | [3]
inactive: all other assays above

CC1(C)CCC(C)(C)c2cc(C(=O)Nc3ccc(C(=O)O)cc3)ccc21
not listed: [2] | [3] | [8]
inactive: all other assays above

CCc1cc(Cc2cc(CC)cc(C(C)(C)C)c2O)c(O)c(C(C)(C)C)c1
inactive: [1] | [3]
active: [4] 49 µM | [5] 15.5 µM | [6] 13.8 µM

CCCCN(CCCC)c1ccc(C(=O)c2ccccc2C(=O)O)c(O)c1
not listed: [2] | [3] | [7]
inactive: all other assays above

CC(C)OC(=O)c1cc2c(OCC(O)CNC(C)(C)C)cccc2[nH]1 (configuration not stated)
active: [5] 9.52 µM | [6] 9.52 µM
inactive: [1] | [4] | [8] | [9]
